# Experimental data taken from PubChem BioAssay (NCI).
# This is part of a sample that, as a whole, favours compounds with a hit. Of some 83,000 tested, about 20% had one in any assay.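 Method: cells in 96-well plates; compound added at one concentration; 48 h incubation; percent growth measured; values under 10 scored active.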 A number with no mark means an inactive call. Active and inactive are the calls of the source.
# Tested on: LOX IMVI melanoma
# Test: NCI-60 one-dose screen, 48 h (100 = growth as untreated, 0 = no growth, -100 = all killed)
# Details: 10 µM unless noted
# Procedure: Growth inhibition of the LOX IMVI human tumor cell line is measured as a screen for anti-cancer activity. Cells are grown in 96 well plates and exposed to the test compound for 48 hours. Compounds are tested at a single concentration, which is 10^-5 M for most compounds. The reported endpoint is percent growth (GI% or GIPRCNT), where numbers from 0 - 100% represent growth inhibition, and numbers from -100% - 0 represent cell death. For example, a value of 40 represents 60% growth inhibition. A value of 0 means no net growth occurred over the course of the experiment. A value of -40 indicates 40% of cells at the beginning of the experiment died by the end of the experiment. A value of -100 means all cells are dead at the end of the experiment.
# NCI-60 Human Tumor Cell Lines Screen was performed using the standard one-dose NCI protocol, which is described in more detail at https://dtp.cancer.gov/discovery_development/nci-60/default.htm.
# Compounds with GIPRCNT values below 10 were considered active. Activity score was based on GIPRCNT using the following formula: […]
# Score is 0 for GIPRCNT values of 100 or above, 50 for GIPRCNT values of 0, and 100 for GIPRCNT values of -100.
row,SMILES,growth
1,O=C1CCC(C(=O)N/N=C/c2ccc([N+](=O)[O-])cc2)N1 (stereo not given),91.9%
2,CN1CCN(c2ccc(Nc3ncc4[nH]c(=O)n(Cc5ccccc5N)c4n3)cc2)CC1,88.7%
3,NS(=O)(=O)Oc1cccc(-c2nc3sccn3c2-c2ccccc2)c1,49.5%
4,Cc1nc2ccccc2c(/C=C/c2ccc(Cl)cc2)c1C(=O)/C=C/c1ccccc1,-85.3% (active)
5,CCOc1ccc(N2C(=O)CCSC2=S)cc1,96.5%
6,CC1(C)CC(=O)C2=C(C1)OC(C(=O)c1ccccc1)C2c1cccc(Oc2ccccc2)c1 (stereo not given),37%
7,CN1CCN(Cc2ccc(NC(=O)c3cncc(C#Cc4c(N)ncc5cc(F)ccc45)c3)cc2C(F)(F)F)CC1,-81.4% (active)
8,CCN1C(=O)N(CC)C2C1NN=c1s/c(=C\c3ccccc3)c(=O)n12 (stereo not given),15.9%
9,O=C1NC(=O)C(=Cc2cc(-c3ccc(Cl)cc3)n(-c3ccccc3)n2)C(=O)N1,104%
10,COc1ccc(CNc2c3ccccc3nc3ccccc23)cc1OC,-3.83% (active)
11,CCOc1ccc(-c2cc(C3(S(=O)(=O)c4ccc(C)cc4)CC=CC3)on2)cc1,91.1%
12,O=c1c(/C=C/c2c(O)ccc3ccccc23)nnc2sc(-c3cccc([N+](=O)[O-])c3)nn12,33.7%
13,CC(=O)c1c(/C=C/c2ccc(C)cc2)c2ccccc2[nH]c1=O,84.7%
14,CN(C)CCCN(CCC1CCCCC1)CCC1CCCCC1,5.93% (active)
15,Cn1cc(-c2csc(-c3cn(C)c4ccc(F)cc34)n2)c2cnccc21,-90% (active)
16,Cc1ccccc1NC(=O)c1sc2nc3c(cc2c1N)CCCC3,40.5%
17,CC(C)C(=O)Nc1ncc(C(=O)NCCN(Cc2ccccc2)C(=O)c2ccc(S(=O)(=O)Nc3ccccc3)cc2)s1,104%
18,Cc1ccc2nc(/C=C/c3ccc(N(C)C)cc3)cc(C)c2c1,34.1%
19,O=C(Nc1ncc(Cc2ccccc2)s1)c1ccc2c(c1)OCCO2,10.6%
20,O=C(Nc1ccccc1)Nc1ccccc1CNc1nc(Nc2ccc(OCCN3CCCC3)cc2)ncc1Cl,-68.3% (active)

row,SMILES,growth
1,C#C[C@]1(O)CC[C@H]2[C@@H]3CC=C4c5sc(-c6ccccc6)nc5CC[C@]4(C)[C@H]3CC[C@@]21C,74.9%
2,CCN(CC)CCCNc1cc(OC)cc2cccnc12,97.2%
3,C=C(CNCCO)[C@@H]1CC[C@]2(CO)CC[C@]3(C)[C@H](CC[C@@H]4[C@@]5(C)CCC(NCCO)C(C)(C)[C@@H]5CC[C@]43C)[C@@H]12 (stereo not given in full),33.3%
4,Clc1ccc2c(NCCCn3cnc4c(N5CCCC5)nc(Cl)nc43)ccnc2c1,90.2%
5,O=C(Nc1ccccc1CNc1nc(Nc2ccc(OCCN3CCCC3)cc2)ncc1Cl)NC1CCCCC1,84.7%
6,Cn1ncc(CC(=O)O)c1-n1nnc2cc(Cl)ccc2c1=O,103%
7,C(CCCSC1=NCCN1)CCSC1=NCCN1,99.1%
8,O=C(Nc1cccc(Cl)c1)Oc1c(Cl)c(Cl)c(Cl)c(Cl)c1Cl,95.9%
9,O=CN1N=C(c2cccc(Nc3ccncc3)c2)CC1c1ccc2c(c1)OCO2 (stereo not given),95.3%
10,C1=C2CCCC3=Cc4ccccc4OC23Oc2ccccc21,23%
11,COc1ccc(-c2cc(-c3ccc(Nc4nc(Nc5ccc(Cl)cc5)nc(Nc5ccc(Cl)cc5)n4)cc3)no2)cc1,76.3%
12,COC(=O)c1nc(-c2ccccc2)oc1S(=O)(=O)NCC(c1ccc(Cl)cc1)N1CCCCC1 (stereo not given),43.9%
13,Brc1ccc(-c2nn(-c3ccccc3)cc2-c2nn[nH]n2)s1,90.9%
14,CO[C@]12C=C/C(=C(/C(=O)OCc3cccnc3)C(=O)CCCCCCCC[C@]3(OC)C=C/C(=C(/C(=O)OCc4cccnc4)C(=O)CCCCCCCC1)O3)O2,-82.3% (active)
15,COc1ccc(-c2ccc(-c3ccc(C(=N)N)o3)o2)cc1,-58.1% (active)
16,CN1CCN(Cn2nc(-c3cc(Cl)cc(Cl)c3Cl)oc2=S)CC1,93.8%
17,C=C(C[n+]1ccccc1)[C@@H]1CC[C@]2(C(=O)OC)CC[C@]3(C)[C@H](CC[C@@H]4[C@@]5(C)CCC(=O)C(C)(C)[C@@H]5CC[C@]43C)[C@@H]12,93.7%
18,CCCCC/C=C/CCC(=O)N[C@H]1[C@H](Oc2c3cc4cc2Oc2ccc(cc2Cl)[C@@H](O[C@@H]2O[C@H](CO)[C@@H](O)[C@H](O)[C@H]2NC(C)=O)[C@@H]2NC(=O)[C@H](NC(=O)[C@@H]4NC(=O)[C@H]4NC(=O)[C@@H](Cc5ccc(c(Cl)c5)O3)NC(=O)[C@@H](N)c3ccc(O)c(c3)Oc3cc(O)cc4c3)c3ccc(O)c(c3)-c3c(O[C@H]4O[C@H](CO)[C@@H](O)[C@H](O)[C@@H]4O)cc(O)cc3[C@H](C(=O)O)NC2=O)O[C@H](CO)[C@H](O)[C@@H]1O,91.5%
19,C[C@H]1c2ccccc2CN1CCCOc1cc2c(cc1OCC1CC1)C1(CCCC1)C(N)=N2,-70.2% (active)
20,COC(=O)c1nc(-c2ccc(C)cc2)oc1N1CCOCC1,107%
